{"source": "PubChem BioAssay (NCI)", "note": "About 83,000 compounds went through this panel and 20% of them were active in at least one assay; those are over-represented in the sample as a whole.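 48-hour exposure, single concentration, 96-well plates; percent growth endpoint where 0 means no net growth. Active: below 10.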 Unmarked numbers belong to inactive results. Active and inactive are the calls of the source.", "data": [{"test_system": "EKVX NSCLC", "assay": "NCI-60 one-dose screen, 48 h (100 = growth as untreated, 0 = no growth, -100 = all killed)", "conditions": "10 µM unless noted", "values": [{"smiles": "CCCCCCCC/C=C\\CCCCCCCCOc1ccccc1CCOP(=O)(O)OCC[N+](C)(C)C", "growth": "91.7%"}, {"smiles": "CCN1C(=S)N(CC)C2Nn3c(s/c(=C4\\C(=O)N(C)c5ccccc54)c3=O)=NC21", "note": "(stereo not drawn)", "growth": "54.6%"}, {"smiles": "O=C(CNC(=O)c1cccc2ccccc12)Nc1ccccc1Oc1ccccc1", "growth": "26.3%"}, {"smiles": "CN(C)C/C=C/C(=O)Nc1cc2c(Nc3ccc(F)c(Cl)c3F)ncnc2cc1OCCOC(F)F", "growth": "12.4%"}, {"smiles": "CC(C)C(C(=O)CCN(C)C)c1ccc(Cl)cc1", "note": "(stereo not drawn)", "growth": "103%"}, {"smiles": "CCN1C(=O)/C(=c2\\sc3n(c2=O)C2C(NN=3)N(CC)C(=S)N2CC)c2ccccc21", "note": "(stereo not drawn)", "growth": "96.9%"}, {"smiles": "ClC1=C(Cl)C(Cl)=C(Cl)C1=Cc1ccc(Cl)cc1Cl", "growth": "-19.8% (active)"}, {"smiles": "CC(C)CCC[C@@H](C)[C@H]1CC[C@H]2[C@@H]3CC[C@H]4C/C(=N/O)CC[C@]4(C)[C@H]3CC[C@]12C", "growth": "101%"}, {"smiles": "COc1ccc(/C=c2\\sc3n(c2=O)C2C(NN=3)N(C)C(=O)N2C)cc1", "note": "(stereo not drawn)", "growth": "56.7%"}, {"smiles": "COc1ccc(OC)c(/C=C2\\Oc3cc(OCCN4CCCC4)ccc3C2=O)c1", "growth": "95.2%"}, {"smiles": "CCCCCC/C=C\\CCCCCCCCOc1ccc(CCOP(=O)(O)OCC[N+](C)(C)C)cc1", "growth": "95.3%"}, {"smiles": "CCN1C(=O)N(CC)C2C1NN=c1s/c(=C3\\C(=O)N(C4CCCC4)c4ccccc43)c(=O)n12", "note": "(stereo not drawn)", "growth": "56.1%"}, {"smiles": "CN(C)c1nc(N)c(N=O)c(N)n1", "growth": "111%"}, {"smiles": "C/C(=N\\NC(=O)CC#N)c1cc2cc(Cl)ccc2o1", "growth": "33.6%"}, {"smiles": "COc1cc(C2CC(c3c(C)[n+]([O-])c4ccccc4[n+]3[O-])=NN2)cc(OC)c1OC", "note": "(stereo not drawn)", "growth": "123%"}, {"smiles": "COc1ccc(NC(=S)/N=c2\\oc3c(OC)cccc3cc2-c2cc3ccccc3[nH]2)cc1", "growth": "79.6%"}, {"smiles": "COc1cc(/C=C/C(=O)c2ccccc2O)ccc1OCCCOc1cc2c(cc1OC)C(=O)N1CCC[C@H]1C=N2", "growth": "19.7%"}, {"smiles": "O=C1CCC/C=C\\C[C@H]2C=CC(=O)/C2=C/C[C@H](C/C=C\\CC(F)(F)F)O1", "growth": "-17.7% (active)"}, {"smiles": "CC(C)(C)c1cc(-c2nc3ccc(N4CCN(CCO)CC4)cc3[nH]2)cc(C(C)(C)C)c1O", "growth": "92.9%"}, {"smiles": "C=C1C(=O)O[C@H]2[C@H]1CC/C(Cn1cc(-c3ccsc3)nn1)=C\\CC[C@@]1(C)O[C@@H]21", "growth": "-80.3% (active)"}, {"smiles": "C#CCN1C(=O)/C(=c2\\sc3n(c2=O)C2C(NN=3)N(CC)C(=O)N2CC)c2ccccc21", "note": "(stereo not drawn)", "growth": "64.9%"}, {"smiles": "COc1cccc2cc(-c3cc4ccccc4[nH]3)/c(=N/C(=S)Nc3ccccc3)oc12", "growth": "87.3%"}, {"smiles": "Cc1ccc(S(=O)(=O)OCC(=O)Nc2ccc(C(=O)O)c(O)c2)cc1", "growth": "103%"}, {"smiles": "CCCCCCCCCN1C(=O)/C(=c2\\sc3n(c2=O)C2C(NN=3)N(CC)C(=O)N2CC)c2ccccc21", "note": "(stereo not drawn)", "growth": "69.1%"}, {"smiles": "Cc1oc2nc[nH]c(=O)c2c1C(=O)/C=C/c1ccc(Cl)cc1Cl", "growth": "117%"}, {"smiles": "C#CCN1C(=O)/C(=c2\\sc3n(c2=O)NC2C(N=3)N(CC)C(=O)N2CC)c2ccccc21", "note": "(stereo not drawn)", "growth": "69.7%"}, {"smiles": "CCN(Cc1ccc(CN(CC)C(=O)C(Cl)(Cl)Cl)cc1)C(=O)C(Cl)(Cl)Cl", "growth": "68.3%"}, {"smiles": "COc1cc(C(=O)N2CCN(C(=O)c3ccco3)CC2)c(N)cc1OCc1ccccc1", "growth": "94.6%"}, {"smiles": "CCN1C(=O)N(CC)C2Nn3c(s/c(=C\\c4cccc(F)c4)c3=O)=NC21", "note": "(stereo not drawn)", "growth": "79%"}, {"smiles": "COc1ccc(NC(=O)/N=c2\\oc3c(OC)cccc3cc2-c2cc3ccccc3[nH]2)cc1", "growth": "72.3%"}, {"smiles": "O=c1[nH]c(CN2CCN(c3ccccc3F)CC2)nc2sc3c(c12)CCC3", "growth": "100%"}, {"smiles": "O=C(CSc1nc(-c2ccc(Cl)cc2)cn1-c1ccc(Cl)cc1)c1ccc(Br)cc1", "growth": "69.1%"}, {"smiles": "CCCCNc1nnc(-c2cc(-c3cc4ccccc4o3)nn2-c2ccccc2)o1", "growth": "99.4%"}, {"smiles": "COc1cc2oc(-c3cccc(NC(=O)Nc4ccc5c(c4)OCO5)c3)cc(=O)c2c(OC)c1OC", "growth": "86.2%"}, {"smiles": "CCN1C(=O)N(CC)C2Nn3c(s/c(=C4\\C(=O)N(C5CCCC5)c5ccccc54)c3=O)=NC21", "note": "(stereo not drawn)", "growth": "59.7%"}, {"smiles": "NC(N)=NC(N)=Nc1ccccc1-c1ccccc1", "growth": "111%"}, {"smiles": "C=CC(=O)N[C@H](/C=C/C(=O)OCC)Cc1ccc(-c2cc(Cl)cc(Cl)c2)cc1", "growth": "91%"}, {"smiles": "CCN1C(=O)N(CC)C2C1NN=c1s/c(=C\\c3ccccn3)c(=O)n12", "note": "(stereo not drawn)", "growth": "61.7%"}, {"smiles": "C/C1=C\\CCC2(C)OC2CC2CCC(C)(O)C(CC1)C2(C)C", "note": "(stereo not drawn)", "growth": "81.1%"}]}, {"test_system": "SN12C renal", "assay": "NCI-60 one-dose screen, 48 h (100 = growth as untreated, 0 = no growth, -100 = all killed)", "conditions": "10 µM unless noted", "values": [{"smiles": "CCCCCCCC/C=C\\CCCCCCCCOc1ccccc1CCOP(=O)(O)OCC[N+](C)(C)C", "growth": "70.1%"}, {"smiles": "CCN1C(=S)N(CC)C2Nn3c(s/c(=C4\\C(=O)N(C)c5ccccc54)c3=O)=NC21", "note": "(stereo not drawn)", "growth": "51.3%"}, {"smiles": "O=C(CNC(=O)c1cccc2ccccc12)Nc1ccccc1Oc1ccccc1", "growth": "21.8%"}, {"smiles": "CN(C)C/C=C/C(=O)Nc1cc2c(Nc3ccc(F)c(Cl)c3F)ncnc2cc1OCCOC(F)F", "growth": "2.22% (active)"}, {"smiles": "CC(C)C(C(=O)CCN(C)C)c1ccc(Cl)cc1", "note": "(stereo not drawn)", "growth": "95.4%"}, {"smiles": "CCN1C(=O)/C(=c2\\sc3n(c2=O)C2C(NN=3)N(CC)C(=S)N2CC)c2ccccc21", "note": "(stereo not drawn)", "growth": "99.4%"}, {"smiles": "ClC1=C(Cl)C(Cl)=C(Cl)C1=Cc1ccc(Cl)cc1Cl", "growth": "-31.1% (active)"}, {"smiles": "CC(C)CCC[C@@H](C)[C@H]1CC[C@H]2[C@@H]3CC[C@H]4C/C(=N/O)CC[C@]4(C)[C@H]3CC[C@]12C", "growth": "103%"}, {"smiles": "COc1ccc(/C=c2\\sc3n(c2=O)C2C(NN=3)N(C)C(=O)N2C)cc1", "note": "(stereo not drawn)", "growth": "42.3%"}, {"smiles": "COc1ccc(OC)c(/C=C2\\Oc3cc(OCCN4CCCC4)ccc3C2=O)c1", "growth": "92.8%"}, {"smiles": "CCCCCC/C=C\\CCCCCCCCOc1ccc(CCOP(=O)(O)OCC[N+](C)(C)C)cc1", "growth": "91.4%"}, {"smiles": "CCN1C(=O)N(CC)C2C1NN=c1s/c(=C3\\C(=O)N(C4CCCC4)c4ccccc43)c(=O)n12", "note": "(stereo not drawn)", "growth": "31.6%"}, {"smiles": "CN(C)c1nc(N)c(N=O)c(N)n1", "growth": "110%"}, {"smiles": "C/C(=N\\NC(=O)CC#N)c1cc2cc(Cl)ccc2o1", "growth": "93.1%"}, {"smiles": "COc1ccc(NC(=S)/N=c2\\oc3c(OC)cccc3cc2-c2cc3ccccc3[nH]2)cc1", "growth": "84.7%"}, {"smiles": "COc1cc(/C=C/C(=O)c2ccccc2O)ccc1OCCCOc1cc2c(cc1OC)C(=O)N1CCC[C@H]1C=N2", "growth": "6.22% (active)"}, {"smiles": "O=C1CCC/C=C\\C[C@H]2C=CC(=O)/C2=C/C[C@H](C/C=C\\CC(F)(F)F)O1", "growth": "-6.43% (active)"}, {"smiles": "CC(C)(C)c1cc(-c2nc3ccc(N4CCN(CCO)CC4)cc3[nH]2)cc(C(C)(C)C)c1O", "growth": "85.8%"}, {"smiles": "C=C1C(=O)O[C@H]2[C@H]1CC/C(Cn1cc(-c3ccsc3)nn1)=C\\CC[C@@]1(C)O[C@@H]21", "growth": "-18.3% (active)"}, {"smiles": "C#CCN1C(=O)/C(=c2\\sc3n(c2=O)C2C(NN=3)N(CC)C(=O)N2CC)c2ccccc21", "note": "(stereo not drawn)", "growth": "32.4%"}, {"smiles": "COc1cccc2cc(-c3cc4ccccc4[nH]3)/c(=N/C(=S)Nc3ccccc3)oc12", "growth": "80.6%"}, {"smiles": "Cc1ccc(S(=O)(=O)OCC(=O)Nc2ccc(C(=O)O)c(O)c2)cc1", "growth": "105%"}, {"smiles": "CCCCCCCCCN1C(=O)/C(=c2\\sc3n(c2=O)C2C(NN=3)N(CC)C(=O)N2CC)c2ccccc21", "note": "(stereo not drawn)", "growth": "66.3%"}, {"smiles": "Cc1oc2nc[nH]c(=O)c2c1C(=O)/C=C/c1ccc(Cl)cc1Cl", "growth": "67%"}, {"smiles": "C#CCN1C(=O)/C(=c2\\sc3n(c2=O)NC2C(N=3)N(CC)C(=O)N2CC)c2ccccc21", "note": "(stereo not drawn)", "growth": "71%"}, {"smiles": "CCN(Cc1ccc(CN(CC)C(=O)C(Cl)(Cl)Cl)cc1)C(=O)C(Cl)(Cl)Cl", "growth": "97.8%"}, {"smiles": "CCN1C(=O)N(CC)C2Nn3c(s/c(=C\\c4cccc(F)c4)c3=O)=NC21", "note": "(stereo not drawn)", "growth": "79.6%"}, {"smiles": "COc1ccc(NC(=O)/N=c2\\oc3c(OC)cccc3cc2-c2cc3ccccc3[nH]2)cc1", "growth": "78.1%"}, {"smiles": "O=c1[nH]c(CN2CCN(c3ccccc3F)CC2)nc2sc3c(c12)CCC3", "growth": "99.7%"}, {"smiles": "COc1cc2oc(-c3cccc(NC(=O)Nc4ccc5c(c4)OCO5)c3)cc(=O)c2c(OC)c1OC", "growth": "49.5%"}, {"smiles": "CCN1C(=O)N(CC)C2Nn3c(s/c(=C4\\C(=O)N(C5CCCC5)c5ccccc54)c3=O)=NC21", "note": "(stereo not drawn)", "growth": "70.6%"}, {"smiles": "C=CC(=O)N[C@H](/C=C/C(=O)OCC)Cc1ccc(-c2cc(Cl)cc(Cl)c2)cc1", "growth": "88.6%"}, {"smiles": "CCN1C(=O)N(CC)C2C1NN=c1s/c(=C\\c3ccccn3)c(=O)n12", "note": "(stereo not drawn)", "growth": "40.7%"}, {"smiles": "C/C1=C\\CCC2(C)OC2CC2CCC(C)(O)C(CC1)C2(C)C", "note": "(stereo not drawn)", "growth": "101%"}]}]}
